Results: PubChem BioAssay (Tox21)
Calls of active or inactive are those of the source. The call rests on the fitted dose curve; in most records, active means well fitted curve in the direction sought with a large enough effect in the repeat runs; inconclusive means weak or mixed curves; inactive means flat fitted curve, though single readings scatter.

test: qHTS assay to test for compound auto fluorescence at 535 nm (green) in HepG2 cell free culture (AID 720686); settings: Cell-free medium, green autofluorescence 485/535 nm; series mostly up to 91.3 µM
From the text: U.S. Tox21 Program National Center for Advancing Translational Sciences [NCATS] NIH Chemical Genomics Center [NCGC] U.S. Environmental Protection Agency [EPA] National Institutes of Environmental Health Sciences [NIEHS] National Toxicology Program [NTP] U.S. Food and Drug Administration [FDA] Tox21 Assay Overview: Compound auto fluorescence often interferes with screening of the compound library against various biological targets and signaling pathways. Some of these compounds may have fluorophoric properties. Such properties may interfere with the assay outputs resulting in false positives and/or negatives. To decrease such complications and ensure the compound activities are relevant in terms of biological response, the Tox21 10K compound library was screened for auto fluorescence. From the fluorophores used as reporter signals in our screening assays, the auto fluorescence equivalencies of compounds against three fluorophores have been evaluated: Triamterene, Fluorescein and Rose Bengal sodium for blue, green and red fluorescence, respectively. The fluorescence intensities were measured using Excitation/Emission wavelengths at 405/460nm, 485/535nm and 540/590nm for blue, green and red labels, respectively. This assay includes the green fluorescence data.
Tox21 Assay Protocol Summary: 5 uL of culture medium (MEM containing 10% FBS) per well was dispensed into black wall/clear bottom 1536-well plates using a Multidrop Combi Dispenser (ThermoFisher Scientific, Waltham, MA). After 23 nL compound or DMSO vehicle was transferred into assay plate by a pintool work station (Kalypsys, San Diego, CA), fluorescence intensities in the assay plates were measured by an Envision (PerkinElmer, Shelton, CT) plate reader using three labels for measuring blue, green and red fluorescence at […] 460, 535 and 590nm respectively.

SMILES	outcome
CN(C)CCOCCO	inactive
N[C@@H](CCC(=O)N[C@@H](CS)C(=O)NCC(=O)O)C(=O)O	inactive
COc1cc2c(cc1OC)[C@@H]1CC(=O)[C@@H](CC(C)C)CN1CC2	inactive
NC(CO)C(=O)NNCc1ccc(O)c(O)c1O (stereo not given)	inactive
NCCN1CCOCC1	inactive
C[C@@H]1O[C@@H](O[C@@H]2[C@@H](O)[C@H](OCCc3ccc(O)c(O)c3)O[C@H](CO[C@@H]3O[C@H](CO)[C@@H](O)[C@H](O)[C@H]3O)[C@H]2OC(=O)/C=C/c2ccc(O)c(O)c2)[C@H](O)[C@H](O)[C@H]1O	inactive
CC(C)C(=O)OCCc1ccccc1	inactive
Cc1cc(C(C)(C)C)c(O)c(C)c1CC1=NCCN1	inactive
CC1(CO)CN(c2ccccc2)NC1=O (stereo not given)	inactive
CCCCCCCCC(=O)Cl	inactive
Oc1cn2c(n1)Nc1ccc(Cl)c(Cl)c1C2	inactive
CC(CO)c1ccccc1 (stereo not given)	inactive
CC(=O)N[C@@H](CCC(=O)O)C(=O)O	inactive
c1ccc2nccnc2c1	inactive
COc1ccc(-c2cc(=O)c3c(O)cc(O[C@@H]4O[C@H](CO[C@@H]5O[C@@H](C)[C@H](O)[C@@H](O)[C@H]5O)[C@@H](O)[C@H](O)[C@H]4O)cc3o2)cc1O	inactive
CC(=O)Nc1ccc(S(=O)(=O)Cl)cc1	inactive
N[C@@H](CCC(=O)Nc1ccc([N+](=O)[O-])cc1)C(=O)O	inactive
Cc1cccc2nccnc12	inactive
Cc1ccccc1OCC(O)CO (stereo not given)	inactive
CC(C)=CCOC(=O)c1ccccc1	inactive

SMILES	outcome
CCOC(=O)CC(=O)c1ccccc1	inactive
COCCOCCOCCOCCO	inactive
COc1cc(C(=S)N2CCOCC2)cc(OC)c1OC	inactive
O=C(O)C(=O)Cc1ccccc1	inactive
O=C1c2ccccc2C(=O)c2cc(S(=O)(=O)O)ccc21	inactive
O=C(/N=N/C(=O)OCc1ccccc1)OCc1ccccc1	inactive
O=C1CCCC(=O)O1	inactive
CC(CN)CC(C)(C)CCN (stereo not given)	inactive
O=C(O)Cc1ccc(Cl)cc1Cl	inactive
Nc1cccc(O)c1	inactive
CC(C)C[C@H](NC(=O)CNC(=O)[C@H](Cc1ccc(O)cc1)NC(=O)[C@H](CO)NC(=O)[C@H](Cc1c[nH]c2ccccc12)NC(=O)[C@H](Cc1cnc[nH]1)NC(=O)[C@@H]1CCC(=O)N1)C(=O)N[C@@H](CCCN=C(N)N)C(=O)N1CCC[C@H]1C(=O)NCC(N)=O (stereo in doubt)	inactive
NS(=O)(=O)c1ccc(NC(=O)CCC(=O)O)cc1	inactive
CCOc1cc([N+](=O)[O-])c(OCC)cc1N1CCOCC1	inactive
O=C(CCNNC(=O)c1ccncc1)NCc1ccccc1	inactive
CCCC/C=C\CCCCCCCCCC=O	inactive
Nc1ncnc(Nc2ccccc2)n1	inactive
C=C(C)C(=O)OCC(C)(C)COC(=O)C(=C)C	inactive
CC1(C)S[C@@H]2[C@H](N=CN3CCCCCC3)C(=O)N2[C@H]1C(=O)O	inactive
CC(=O)Nc1cccc(C)c1	inactive
CCCCC(CC)COCCO (stereo not given)	inactive
